Test [1] can be described thus: antimalarial activity against Dd2 strain (AID 2302;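 active = growth inhibition above 50% at the single 2 µM test dose, taken to imply half-maximal potency below 2 µM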;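 note: 0% = DMSO untreated growth and 100% = chloroquine plus artemisinin killed control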). The note with it: P. falciparum Dd2 in RBCs, LDH growth readout, 72 h; at 2 µM; active compounds read high.
A short description of test [2]: HepG2 cytotoxicity, primary screen, cytotoxicity control for P. falciparum antimalarial project, cell-based, ATP luminescence (AID 2303;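 active = inhibition above 50%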;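 note: 0% = DMSO wells and 100% = digitonin-killed cells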). The settings on record: HepG2 viability, 24-48 h, at 10 µM, active compounds read high.
Test [3] concerns the target L-lactate dehydrogenase (Plasmodium falciparum (isolate CDC / Honduras)) (UniProt Q27743). In words: PfLDH activity inhibition – cell lysate, 3D7 strain, counter-screen for P. falciparum growth inhibition project (AID 2304).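 Note: 0% = vehicle and 100% = reference inhibitor.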 The note with it: P. falciparum 3D7 crude extract, LDH APAD/NBT absorbance; at 2 µM; active compounds read high. (A counterscreen serves to expose hits that act by an unwanted route or on another target.)

Test [4] can be described thus: inhibition of 3D7 malaria parasite growth – strain 3D7 (AID 2306).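 Note: 0% = DMSO wells and 100% = chloroquine plus artemisinin control wells.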 The note with it: P. falciparum 3D7 erythrocytic growth, LDH absorbance, 72 h; at 2 µM; active compounds read high.
Test [5] addresses Calcium-dependent protein kinase 1 (Plasmodium falciparum (isolate 3D7)) (UniProt P62344). Description: PfCDPK1 kinase inhibitors, biochemical, TCAMS library (AID 1159585; cut-off not given, nearly all actives have IC50 up to about 0.98 µM;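 note: inhibitors leave more ATP so luminescence rises with inhibition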). The settings on record: recombinant PfCDPK1, Kinase-Glo ATP depletion luminescence. In general terms: Kinase-Glo reads ATP consumption through a luciferase reaction.
Test [6] has as its target Plasmodium falciparum protein kinase 6 (PK6, PF3D7_1337100) (UniProt Q8IDW1). Description: PfPK6 kinase inhibitors, biochemical, TCAMS library (AID 1159586). The note with it: recombinant PfPK6, Kinase-Glo ATP depletion luminescence.
Test [7] addresses Protein kinase 7 (PK7), Plasmodium falciparum 3D7 (PF3D7_0213400) (UniProt Q7YTF7). In words: inhibition of Plasmodium PK7 catalytic activity – biochemical, TCAMS antimalarial set, Kinase-Glo luminescence (AID 1159587). The settings on record: recombinant PfPK7, Kinase-Glo ATP depletion luminescence.
The target in test [8] is Calcium-dependent protein kinase 4 (Plasmodium falciparum (isolate 3D7)) (UniProt Q8IBS5). Description: PfCDPK4 kinase inhibitors, biochemical, TCAMS library (AID 1159588; cut-off not given, nearly all actives have IC50 up to about 0.91 µM). The settings on record: recombinant PfCDPK4, Kinase-Glo ATP depletion luminescence.
Calcium-dependent protein kinase 4 (Plasmodium falciparum (isolate 3D7)), sequence (Q8IBS5 whole entry, looked up): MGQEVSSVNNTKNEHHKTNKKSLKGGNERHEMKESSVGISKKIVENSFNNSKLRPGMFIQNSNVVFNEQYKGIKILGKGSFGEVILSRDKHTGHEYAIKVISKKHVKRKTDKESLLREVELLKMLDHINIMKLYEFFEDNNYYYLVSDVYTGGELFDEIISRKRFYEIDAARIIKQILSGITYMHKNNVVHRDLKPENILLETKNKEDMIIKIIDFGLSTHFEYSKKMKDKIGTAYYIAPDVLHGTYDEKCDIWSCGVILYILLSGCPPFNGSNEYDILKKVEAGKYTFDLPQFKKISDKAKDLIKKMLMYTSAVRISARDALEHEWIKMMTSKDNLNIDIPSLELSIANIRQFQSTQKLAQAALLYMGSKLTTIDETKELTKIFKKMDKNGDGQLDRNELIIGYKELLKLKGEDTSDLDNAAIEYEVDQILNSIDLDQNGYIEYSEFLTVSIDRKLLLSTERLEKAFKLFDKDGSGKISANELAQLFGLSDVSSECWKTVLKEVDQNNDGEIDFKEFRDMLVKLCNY

Values without a mark were called inactive. For some assays here: Results with a measured potency or affinity are listed apart. Active and inactive are the calls of the source. Unless noted, the rule behind the calls is not given here.

Calcium-dependent protein kinase 1 (Plasmodium falciparum (isolate 3D7)), sequence (P62344 whole entry, looked up): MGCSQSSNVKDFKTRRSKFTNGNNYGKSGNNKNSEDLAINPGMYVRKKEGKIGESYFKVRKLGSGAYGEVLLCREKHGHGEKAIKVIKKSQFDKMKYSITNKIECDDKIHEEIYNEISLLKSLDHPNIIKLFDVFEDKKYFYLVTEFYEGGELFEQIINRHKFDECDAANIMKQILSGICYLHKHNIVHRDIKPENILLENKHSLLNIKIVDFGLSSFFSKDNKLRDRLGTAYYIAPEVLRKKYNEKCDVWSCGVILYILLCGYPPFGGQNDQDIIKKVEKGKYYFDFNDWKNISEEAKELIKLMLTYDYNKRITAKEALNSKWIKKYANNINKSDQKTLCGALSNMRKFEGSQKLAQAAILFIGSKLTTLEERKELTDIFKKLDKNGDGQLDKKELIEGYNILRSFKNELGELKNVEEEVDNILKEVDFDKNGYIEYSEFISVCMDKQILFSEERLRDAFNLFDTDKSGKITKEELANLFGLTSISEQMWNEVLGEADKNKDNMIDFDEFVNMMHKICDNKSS
Protein kinase 7 (PK7), Plasmodium falciparum 3D7 (PF3D7_0213400), sequence (Q7YTF7 1-343): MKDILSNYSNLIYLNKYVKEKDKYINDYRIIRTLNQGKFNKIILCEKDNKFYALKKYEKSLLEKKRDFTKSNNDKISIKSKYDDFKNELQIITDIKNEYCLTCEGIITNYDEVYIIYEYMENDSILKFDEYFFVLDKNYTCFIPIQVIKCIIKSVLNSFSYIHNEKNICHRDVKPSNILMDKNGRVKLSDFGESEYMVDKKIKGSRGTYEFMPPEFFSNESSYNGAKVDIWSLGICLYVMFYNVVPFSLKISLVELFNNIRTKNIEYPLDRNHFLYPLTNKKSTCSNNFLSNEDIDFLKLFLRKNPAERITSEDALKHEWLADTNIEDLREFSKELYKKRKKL
Plasmodium falciparum protein kinase 6 (PK6, PF3D7_1337100), sequence (Q8IDW1 1-305): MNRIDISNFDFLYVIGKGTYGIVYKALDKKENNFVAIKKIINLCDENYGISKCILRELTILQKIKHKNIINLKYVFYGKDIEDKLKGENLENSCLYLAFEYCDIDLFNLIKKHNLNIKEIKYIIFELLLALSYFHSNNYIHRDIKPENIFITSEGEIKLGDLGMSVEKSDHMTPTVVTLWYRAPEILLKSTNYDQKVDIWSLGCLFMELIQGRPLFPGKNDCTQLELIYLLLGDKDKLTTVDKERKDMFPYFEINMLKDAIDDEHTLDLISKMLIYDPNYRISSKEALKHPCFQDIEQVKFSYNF
L-lactate dehydrogenase (Plasmodium falciparum (isolate CDC / Honduras)), sequence (Q27743 whole entry, looked up): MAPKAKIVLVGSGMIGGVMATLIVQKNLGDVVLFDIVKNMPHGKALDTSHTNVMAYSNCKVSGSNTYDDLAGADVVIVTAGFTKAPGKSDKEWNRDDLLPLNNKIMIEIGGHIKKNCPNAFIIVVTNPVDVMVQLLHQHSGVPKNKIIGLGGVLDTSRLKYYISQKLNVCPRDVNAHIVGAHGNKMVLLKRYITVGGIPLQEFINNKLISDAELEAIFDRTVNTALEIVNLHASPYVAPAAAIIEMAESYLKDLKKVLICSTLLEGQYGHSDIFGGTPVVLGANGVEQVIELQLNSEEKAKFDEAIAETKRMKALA

On to `Cc1ccc2nc(C)n(C3CCN(C(=O)Cc4ccc(F)c(F)c4)CC3)c2c1`, for which the growth inhibition in test [1] and in test [4] was 100% (active) each time. For the same compound, the inhibition in test [2] is 4%; in test [3], 0%. Moreover, the result in test [5], in test [6], in test [7] and in test [8] was inactive.

As to `COc1ccccc1NC(=O)Nc1cccc(-c2cccc(-c3nc4ccc(C(F)(F)F)cc4[nH]3)c2)c1`, the growth inhibition is 97% (active) in test [1] and 101% (active) in test [4]. The inhibition in test [2] is 21%; in test [3], 5%. The result in test [5], in test [6], in test [7] and in test [8] was inactive.

As for `Cc1cccc2[nH]c(-c3ccc(-c4cccc(NC(=O)Nc5cccc(C#N)c5)c4)cc3)nc12`, the growth inhibition was 86% (active) in test [1] and 102% (active) in test [4]. Also, the results for the inhibition in test [2] and in test [3] were 25% and 7%, respectively. In addition, the outcome in test [5], in test [6], in test [7] and in test [8] was inactive.

As for `O=C(Nc1ccnc2ccccc12)NC1CCN(CCc2ccccc2)CC1`, the figures for the growth inhibition in test [1] and in test [4] were 43% and 100% (active), respectively. For the same compound, the inhibition in test [2] was 7%; in test [3] it was -3%. Also, the result in test [5], in test [6], in test [7] and in test [8] was inactive.

`COc1ccc(C=Cc2cc(N)c3ccccc3n2)cc1Br`: the growth inhibition is 88% (active) in test [1] and 101% (active) in test [4]. In addition, the results for the inhibition in test [2] and in test [3] were 55% (active) and 2%, respectively. Besides, the result in test [5], in test [6], in test [7] and in test [8] was inactive.

Regarding `Cc1c(CCC#N)c(NCc2ccccc2)n2c(nc3ccccc32)c1C#N`, the growth inhibition in test [1] was 99% (active); in test [4] it was 100% (active). Moreover, the inhibition is 16% in test [2] and 2% in test [3]. Besides, the outcome in test [5], in test [6], in test [7] and in test [8] was inactive.

With `Cc1sc2ncnc(Sc3nc4ccccc4[nH]3)c2c1C`, the figures for the growth inhibition in test [1] and in test [4] were 100% (active) and 99% (active), respectively. The inhibition in test [2] was 14%; in test [3], 1%. In addition, the outcome in test [5], in test [6], in test [7] and in test [8] was inactive.

With `O=C(Nc1ccccc1)c1ccc(-c2cc3ccncc3cc2OC2CCNCC2)s1`, the figures for the growth inhibition in test [1] and in test [4] were 8% and 100% (active), respectively. For the same compound, the inhibition in test [2] was -1%; in test [3] it was -2%. In addition, the result in test [5], in test [6], in test [7] and in test [8] was inactive.

Turning to `COc1ccc2nccc([C@@H](O)CN3CCC(NCCOc4c(C)cccc4F)CC3)c2c1`, the values for the growth inhibition in test [1] and in test [4] were 95% (active) and 100% (active), respectively. Moreover, the inhibition was 4% in test [2] and -5% in test [3]. Besides, the outcome in test [5], in test [6], in test [7] and in test [8] was inactive.

Turning to `COc1cc(C(=O)N2[C@@H](c3nccs3)[C@@H](C(=O)N(OC)C(C)c3ccccc3)C[C@@]2(CC(C)C)C(=O)OC(C)(C)C)ccc1C(C)(C)C` (some centres not stated), the growth inhibition in test [1] and in test [4] was 92% (active) each time. In addition, the inhibition was 12% in test [2] and 5% in test [3]. Further, the outcome in test [5], in test [6], in test [7] and in test [8] was inactive.

For the compound `Cc1cc(NC(=O)c2coc3cc(F)c(N4C[C@@H](C)N(C)[C@@H](C)C4)cc23)cnc1-c1ccc(C#N)cc1`, the growth inhibition in test [1] was 71% (active); in test [4], 99% (active). For the same compound, the results for the inhibition in test [2] and in test [3] were 35% and -3%, respectively. Moreover, the outcome in test [5], in test [6], in test [7] and in test [8] was inactive.

Take `O=C(NC1CC1)c1cnc(N2CCC(c3ccccc3)CC2)c(Cl)c1`: the growth inhibition in test [1] is 95% (active); in test [4], 94% (active). The inhibition is 6% in test [2] and 0% in test [3]. The result in test [5], in test [6], in test [7] and in test [8] was inactive.

Regarding `O=C(Nc1cccc(CN2CCN(C(=O)c3cccc(Cl)c3)CC2)c1)c1ccco1`, the growth inhibition is 94% (active) in test [1] and 96% (active) in test [4]. For the same compound, the inhibition is 7% in test [2] and 2% in test [3]. The result in test [5], in test [6], in test [7] and in test [8] was inactive.

Regarding `CC1(C)N=C(N)N=C(N)N1OCCOc1ccc2ccccc2c1`, the growth inhibition in test [1] is 96% (active); in test [4] it was 93% (active). Besides, the inhibition in test [2] was 70% (active); in test [3] it was 5%. Besides, the result in test [5], in test [6], in test [7] and in test [8] was inactive.

Consider `O=C(N[C@@H](CC1CCCCC1)C(=O)NC1CCCCCC1)c1ccc(O)c(-c2ccc(Cl)c(Cl)c2)c1`, for which the growth inhibition in test [1] was 100% (active); in test [4] it was 99% (active). Moreover, the inhibition was -3% in test [2] and -2% in test [3]. In addition, the outcome in test [5], in test [6], in test [7] and in test [8] was inactive.

For `Cc1cc(-c2ccc(CNC3Cc4ccccc4C3)cc2)ccc1S(=O)(=O)NCCN1CCCC1`, the growth inhibition in test [1] is 73% (active); in test [4], 101% (active). Further, the inhibition is 99% (active) in test [2] and 0% in test [3]. In addition, the result in test [5], in test [6], in test [7] and in test [8] was inactive.

`COc1ccc(C2=CCN(c3ccc(Cl)c(Cl)c3)C2=O)cc1OCCN1CCCCC1`: the growth inhibition in test [1] is 99% (active); in test [4], 97% (active). Further, the values for the inhibition in test [2] and in test [3] were 19% and -2%, respectively. The result in test [5], in test [6], in test [7] and in test [8] was inactive.

Turning to `CN(c1ccc2c(c1)nc(Nc1cc(C(C)(C)C)on1)n2C)c1ccnc(Nc2ccc(CS(C)(=O)=O)cc2)n1`, the growth inhibition in test [1] was 13%; in test [4], 89% (active). The values for the inhibition in test [2] and in test [3] were 77% (active) and -6%, respectively. Moreover, the outcome in test [5], in test [6], in test [7] and in test [8] was inactive.

In the case of `COc1cccc(CN2Cc3ccccc3OC3(CCN(Cc4c[nH]c5cnccc45)CC3)C2)c1`, the growth inhibition in test [1] and in test [4] was 83% (active) in each case. Also, the inhibition in test [2] is 39%; in test [3], -3%. The result in test [5], in test [6], in test [7] and in test [8] was inactive.

The inhibition is the change of the read-out against control, counted positive when it falls.

The values are drawn from PubChem BioAssay.
